Compound activity as filed in PubChem.
MEP2 TOR yeast: alters MEP2-GFP fluorescence in TOR pathway yeast screen; S. cerevisiae MEP2-GFP strain, flow cytometry GFP, 3 h; 100% = DMSO control level; GFP response vs DMSO, % at 10 µM; 330,000 compounds, 0.51% hits;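 active means GFP response versus DMSO above a set limit, roughly screen mean plus 3 SD, cut at about 180% in these data; inconclusive means fewer than 70 cells counted for a yeast strain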;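 further: median GFP fluorescence of the barcode-gated MEP2-GFP cells per well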
CIT2 TOR yeast: modulators of TOR pathway CIT2-GFP in S. cerevisiae; S. cerevisiae CIT2-GFP strain, flow cytometry, 3 h; 100 means same as DMSO wells; GFP response vs DMSO, % at 10 µM; 320,000 compounds, 0.065% hits; AID 2029;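 active means GFP response relative to DMSO above a set limit, near the screen mean plus 3 SD, cut at about 150% in these data; inconclusive means Fewer than 70 cells measured for a yeast strain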;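 further: ratio of well median GFP fluorescence to mean of DMSO wells on the plate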
RPL19A-GFP yeast: alters RPL19A-GFP fluorescence in TOR pathway yeast screen; percent response vs DMSO, % at 10 µM; 330,000 compounds, 0.3% hits; S. cerevisiae RPL19A-GFP strain, flow cytometry, 3 h; active compounds read low;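 active means percent response vs DMSO below 50%; inconclusive means fewer than 70 events counted for the yeast strain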;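 further: median channel GFP fluorescence of the barcoded RPL19A-GFP strain; ratio of sample median GFP to plate DMSO average so 100% = DMSO; lower means less RPL19A-GFP as with rapamycin TOR inhibition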
AGP1 TOR yeast: modulators of TOR pathway AGP1-GFP in S. cerevisiae; S. cerevisiae AGP1-GFP multiplex flow cytometry, 3 h; GFP as percent of DMSO wells; AID 2066; 320,000 compounds, 0.02% hits; GFP response vs DMSO, % at 10 µM;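 active means GFP response relative to DMSO above a set limit, near screen average plus 3 SD, cut at about 150% in these data; inconclusive means fewer than 70 cells counted for the yeast strain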;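 further: median GFP channel fluorescence of the gated AGP1 strain per well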
LAP4 TOR yeast: modulators of TOR pathway LAP4-GFP in S. cerevisiae. S. cerevisiae LAP4-GFP multiplex, flow cytometry GFP, 3 h; median GFP as percent of DMSO wells. GFP response vs DMSO, % at 10 µM. 320,000 compounds, 0.34% hits. AID 2023;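 active means GFP response vs DMSO above a set limit, about the screen mean plus 3 SD, cut at about 150% in these data; inconclusive means under 70 cell events counted for the yeast strain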
The depositor's hits bear a star; ? = inconclusive; · = no result given; [ ] = another dose, or the depositor's remark. Compounds with a hit are over-represented: about 0.89% of the library has one in this group of screens.

SMILES	MEP2 TOR yeast	CIT2 TOR yeast	RPL19A-GFP yeast	AGP1 TOR yeast	LAP4 TOR yeast
O=C(Cc1ccc(Cl)cc1)Nc1ccc(NC(=O)c2ccccc2)cc1	96	104	101	105	99
O=S(=O)(NC1=NCCCCC1)c1ccc2sc(NS(=O)(=O)c3ccc4ccccc4c3)nc2c1	243*[may fluoresce violet]	?	41*[may fluoresce violet]	22	83
CCOC(=O)C1(CCCc2ccccc2)CCN(C(=O)c2cc(C)nn2CC)CC1	615*	151*	83	129	137
CCCCNC(=O)C1CC(=O)N(CCc2ccccc2)C1 (configuration not stated)	99	103	98	105	106
CN(C)CCCNS(=O)(=O)c1cc(Cl)ccc1Cl	108	96	99	96	101
NC(=O)C1CCN(C(=O)c2cc(-c3ccc(Cl)s3)nc3ccccc23)CC1	94	97	97	98	94
Cc1[nH]c(C)c(S(=O)(=O)N2CCN(c3cccc(Cl)c3)CC2)c1C(=O)N1CCCC1	103	102	100	100	86
COc1ccc(S(=O)(=O)Nc2cc(Cl)ccc2OC)cc1	99	98	94	97	104
Cc1cc(C)cc(NC(=O)C2C3C=CC4(O3)C2C(=O)N(CCCN2CCCCC2)C4C(=O)NC2CCCCC2)c1 (configuration not stated)	93	86	89	69	84
O=C(c1ccccc1)c1ccc2nc(-c3ccco3)c(-c3ccco3)nc2c1	184*[may fluoresce violet]	?	91	19	134
COC(=O)C(Cc1ccc(O)cc1)NC(=O)c1ccc2c(c1)OCCO2 (configuration not stated)	237*[may fluoresce violet]	?	39*[may fluoresce violet]	?	67
COC(=O)c1sc(S(=O)(=O)NCCC(=O)O)c(C(=O)OC)c1C	103	101	103	103	99
CCN(CC)Cc1c(C(=O)N/N=C/c2ccccn2)nnn1-c1nonc1N	295*[may fluoresce violet]	?	55	19	90
O=C(CSc1nnc(NC(=O)c2ccccc2)s1)NCc1ccco1	99	97	95	100	99
COc1ccccc1CNC(=O)CS(=O)Cc1nc(-c2ccc(OC)c(OC)c2)oc1C (configuration not stated)	103	92	44*	26	78
Cc1cccc(C(=O)NNC(=O)Nc2ccccc2)c1	104	103	105	103	96
COc1ccccc1N1CCN(S(=O)(=O)c2c(C)sc3ncn(CC(=O)NCCN(C)C)c(=O)c23)CC1	258*[may fluoresce violet]	?	50	?	90
CCOc1ccc(Nc2nc(N(C)c3ccccc3)nc(N)c2[N+](=O)[O-])cc1	199*	102	63	28	94
NC(=O)c1cc(S(=O)(=O)N2CCOCC2)cs1	105	103	103	102	102
O=C(COC(=O)c1nc(Cl)c(Cl)c(Cl)c1Cl)NCc1ccccc1	110	96	101	100	107
CC(=O)NC(NC(C)=O)c1ccc(N(C)C)cc1	219*[may fluoresce violet]	?	39*[may fluoresce violet]	26	105
CCc1ccc2c(c1)C1(NN=C(c3cccc4ccccc34)S1)C(=O)N2 (configuration not stated)	92	89	71	78	168*
COC(=O)[C@@H](NCc1cccc(CN([C@H](C(=O)OC)C(C)C)S(C)(=O)=O)c1)C(C)C	86	99	101	87	106
Cc1ccc(C)c(S(=O)(=O)/N=C2\C=C(NS(=O)(=O)c3ccccc3)C(=O)c3ccccc32)c1	99	94	99	96	91
CC1(C)CCN2CCC(C)(C)c3c(O)ccc1c32	234*	191*	113	107	164*
CCN(c1cccc(C)c1)S(=O)(=O)c1cc2c3c(c1)CCC(=O)N3CCC2	94	100	100	108	102
COc1ccc(-n2nc(C(=O)NCC(=O)NCCCN3CCOCC3)c3ccccc3c2=O)c(OC)c1	96	106	103	103	102
N=c1c(C(=O)NC2CCCCC2)cc2c(=O)n3ccccc3nc2n1CC1CCCO1 (configuration not stated)	?	?	44*[may fluoresce violet]	?	?
CC(=O)c1ccc(N(CC(=O)NC2CCCCC2)C(=O)CNC(=O)c2ccco2)cc1	105	103	101	100	97
Cc1cc(C(=O)N/N=C/c2ccc([N+](=O)[O-])o2)c(C)o1	102	77	103	78	90
